Growth data for 38 compounds are collected here from PubChem BioAssay (NCI).

This is part of a sample that, as a whole, favours compounds with a hit. Of some 83,000 tested, about 20% had one in any assay.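 Step 1: grow cells in 96-well plates. Step 2: add test compound at a single concentration. Step 3: incubate 48 h. Step 4: record percent growth.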 Activity calls are given as the source filed them. How the source made its calls: active means growth percent below 10; inactive means the rest.

The subject of the first assay is MCF7 breast. In words: NCI-60 one-dose screen, 48 h (100 = growth as untreated, 0 = no growth, -100 = all killed). As to conditions: 10 µM unless noted.
Take `CCc1ccc(C(c2ccc(CC)cc2)C(Cl)(Cl)CCl)cc1`: the growth is 106% (inactive).
Take `Cc1ccc(C2CC3c4ccccc4C2C2CCCCN32)cc1` (configuration not stated): the growth is 95.7% (inactive).
In the case of `CCOC(=O)C(=Cc1ccccc1F)C(=O)OCC`, the growth was 58.6% (inactive).
Same read-out and setting: the result for `CCN(CC)CCCNc1cc(OC)cc2nc3cc(Cl)ccc3nc12` reads -2.19% (active); that for `O=C(/C=C/c1cc2ccccc2[nH]c1=O)/C=C/c1cc2ccccc2[nH]c1=O`, -42.3% (active).
For the compound `Cc1cc(-c2nc3ccccc3s2)ccc1NC(=O)COc1ccc(Cl)cc1`, the growth was 17.5% (inactive).
As for `COc1cc(OC)c(/C=C/S(=O)(=O)Cc2cnc(OC)c(N)c2)c(OC)c1`, the growth was 11.6% (inactive).
As to `COc1ccc(/C=C2\N=C3Sc4cc(Cl)ccc4C(=O)N3C2=O)cc1`, the growth was 94.7% (inactive).
As to `O=C([C@@H](COCc1ccccc1)N1C(=O)[C@@H](N2C(=O)OC[C@@H]2c2ccccc2)[C@H]1/C=C/c1ccccc1)N1CCC(CCN2CCCCC2)CC1`, the growth is 74.9% (inactive).

In a further assay the test system is HCT-116 colon. Described as above. The note with it: 10 µM unless noted.
For the compound `CCOC(=O)C(C#N)C1CCCCC1` (configuration not stated), the growth is 99.4% (inactive).
Turning to `Cc1nc2nc(N)nc(N)c2nc1C`, the growth is 94.3% (inactive).
Same read-out and setting: under `Cc1cc2cc3cc(C)c(N(C)C)cc3[n+](C)c2cc1N(C)C` stands 12.6% (inactive); under `O=[N+]([O-])c1cccc(-c2nc3sccn3c2-c2ccnc(NCCCNS(=O)(=O)c3cccc(F)c3)n2)c1`, 7.77% (active).
`Cc1ccc(Nc2nc(N)nc(Nc3ccc4ccccc4c3)n2)cc1`: the growth was 21.8% (inactive).
With `COc1ccc(C(=O)COc2ccc(/C=C3\Oc4ccc(Cl)cc4C3=O)cc2)cc1`, the growth is 23.6% (inactive).
Consider `O=C(/C=C/c1ccc(B(O)O)cc1)/C=C/c1ccc(B(O)O)cc1`, for which the growth is -94.4% (active).
As for `CNC(=O)c1cc(Oc2ccc3nc(NC(=O)Nc4ccc(CN5CCOCC5)c(C(F)(F)F)c4)sc3c2)ccn1`, the growth was 6.2% (active).
In the case of `C=C1C(=O)O[C@H]2[C@H]1CC/C(Cn1cc(Cn3ccc4cc(Cl)ccc43)nn1)=C\CC[C@@]1(C)O[C@@H]21`, the growth is -91.5% (active).
In the case of `Nc1ccc(N2CCOCC2)cc1`, the growth was 98% (inactive).
In the case of `CCCCCCCCCc1cc(CN2CCCCC2)c(O)c(CN2CCCCC2)c1`, the growth was 39.1% (inactive).
Still for that read-out and setting: the result for `COc1ccc2nc3cc(Cl)ccc3c(N3CCN(c4nccc(Nc5ccccc5)n4)CC3)c2c1` reads 16.3% (inactive); that for `COc1ccc(-c2nn(-c3ccccc3)cc2/C=C/C(=O)OCc2cn(-c3ccc(F)c(Cl)c3)nn2)cc1`, 84.8% (inactive); that for `COc1ccc(C2CC(=O)Nc3c2c(C)nn3-c2nc3ccccc3[nH]2)cc1` (configuration not stated), 108% (inactive).
The same measure, in the same setting: under `COc1cc(NC(N)=NCC(C)(C)COc2ccc(C(F)(F)F)cc2)cnc1C#N` stands 37.7% (inactive); under `CSc1nc(NCCO)c(C#N)c(-c2cccc(N)c2)n1`, 98.9% (inactive); under `COc1cccc(/C=C2/C(=O)N(Cc3ccco3)SC2=S)c1OC`, 86.4% (inactive).
`COc1ccc2nc3cc(Cl)ccc3c(N3CCN(c4nccc(Nc5ccc(Cl)cc5)n4)CC3)c2c1`: the growth is 12% (inactive).
`NCc1cn2cc(Cl)sc2n1`: the growth was 107% (inactive).
Consider `COc1ccc(/C=C/C(=O)c2ccc(NC(=O)c3cc4cc5ccccc5nc4s3)cc2)cc1OC`, for which the growth was 91.6% (inactive).
As for `CC(=O)N1CC(Nc2ccc(OC(F)(F)F)cc2)=CC1=O`, the growth was 39.2% (inactive).
The same measure, in the same setting: under `COc1ccc(/C=N\NC(=O)CN2CCN(c3cc4c(cc3F)c(=O)c(C(=O)N/N=C/c3ccc(OC)cc3)cn4C3CC3)CC2)cc1` stands 88.8% (inactive); under `CN(C)c1ccc(/C=C\C2=[N+](C)c3ccccc3C2(C)C)cc1`, 7.97% (active); under `COc1nc2c(cc1S(=O)(=O)c1ccccc1)CCc1c-2cnn1-c1ccc(Cl)cc1`, 88.1% (inactive).
Consider `CC1=C(NCCN2CCCC2)C(=O)c2c(OCc3ccc(F)c(Cl)c3)cccc2C1=O`, for which the growth is 31.6% (inactive).
Same read-out and setting: the result for `CN1CCN(Cc2ccc(NC(=O)c3cncc(C#Cc4cnc(N)c5cccnc45)c3)cc2C(F)(F)F)CC1` reads 3.52% (active); that for `C/C(=C(/c1ccc(O)cc1)c1ccc(OCCN2CCCC2)cc1)c1ccccc1`, 41.2% (inactive); that for `c1ccc2sc(SCCCn3ccnc3)nc2c1`, 92.5% (inactive).
Regarding `COC(=O)C12C3C(=O)N(c4ccc(OC)cc4)C(=O)C3C(c3cn(-c4ccccc4)nc3C)N1[C@H](c1cn(-c3ccccc3)nc1C)[C@@H]1C(=O)N(c3ccc(OC)cc3)C(=O)[C@@H]12` (some centres not stated), the growth was 104% (inactive).
On the same count and under the same terms, the result for `CCc1ccc(C(c2ccc(CC)cc2)C(Cl)(Cl)CCl)cc1` reads 76.3% (inactive).
In the case of `Cc1ccc(C2CC3c4ccccc4C2C2CCCCN32)cc1` (configuration not stated), the growth was 95.1% (inactive).
Turning to `CCOC(=O)C(=Cc1ccccc1F)C(=O)OCC`, the growth is 75.1% (inactive).
For `CCN(CC)CCCNc1cc(OC)cc2nc3cc(Cl)ccc3nc12`, the growth was -91.8% (active).
As to `O=C(/C=C/c1cc2ccccc2[nH]c1=O)/C=C/c1cc2ccccc2[nH]c1=O`, the growth was -71.1% (active).
As for `Cc1cc(-c2nc3ccccc3s2)ccc1NC(=O)COc1ccc(Cl)cc1`, the growth was 76.7% (inactive).
Take `COc1cc(OC)c(/C=C/S(=O)(=O)Cc2cnc(OC)c(N)c2)c(OC)c1`: the growth is 3.33% (active).
Consider `COc1ccc(/C=C2\N=C3Sc4cc(Cl)ccc4C(=O)N3C2=O)cc1`, for which the growth was 104% (inactive).
`O=C([C@@H](COCc1ccccc1)N1C(=O)[C@@H](N2C(=O)OC[C@@H]2c2ccccc2)[C@H]1/C=C/c1ccccc1)N1CCC(CCN2CCCCC2)CC1`: the growth is 83.1% (inactive).
